For some of these results: Potency and affinity values are given separately.
Tests used:
Parameters in all cases: scale not given: direction of the effect not stated beside the values
[1] = target: Protein translocase subunit SecA (Escherichia coli (strain K12)) (UniProt P10408); test: Assay to Identify E. coli SecA ATPase Inhibitors; format: functional; details: 30 µM
[2] = target: T1, Ubiquitin-activating enzyme e1, putative (Leishmania donovani (strain BPK282A1)) (UniProt E9BSI1); test: Leishmania donovani Ubiquitin Activating Enzyme (LdE1); format: functional; details: 30 µM
T1 sequence (whole entry): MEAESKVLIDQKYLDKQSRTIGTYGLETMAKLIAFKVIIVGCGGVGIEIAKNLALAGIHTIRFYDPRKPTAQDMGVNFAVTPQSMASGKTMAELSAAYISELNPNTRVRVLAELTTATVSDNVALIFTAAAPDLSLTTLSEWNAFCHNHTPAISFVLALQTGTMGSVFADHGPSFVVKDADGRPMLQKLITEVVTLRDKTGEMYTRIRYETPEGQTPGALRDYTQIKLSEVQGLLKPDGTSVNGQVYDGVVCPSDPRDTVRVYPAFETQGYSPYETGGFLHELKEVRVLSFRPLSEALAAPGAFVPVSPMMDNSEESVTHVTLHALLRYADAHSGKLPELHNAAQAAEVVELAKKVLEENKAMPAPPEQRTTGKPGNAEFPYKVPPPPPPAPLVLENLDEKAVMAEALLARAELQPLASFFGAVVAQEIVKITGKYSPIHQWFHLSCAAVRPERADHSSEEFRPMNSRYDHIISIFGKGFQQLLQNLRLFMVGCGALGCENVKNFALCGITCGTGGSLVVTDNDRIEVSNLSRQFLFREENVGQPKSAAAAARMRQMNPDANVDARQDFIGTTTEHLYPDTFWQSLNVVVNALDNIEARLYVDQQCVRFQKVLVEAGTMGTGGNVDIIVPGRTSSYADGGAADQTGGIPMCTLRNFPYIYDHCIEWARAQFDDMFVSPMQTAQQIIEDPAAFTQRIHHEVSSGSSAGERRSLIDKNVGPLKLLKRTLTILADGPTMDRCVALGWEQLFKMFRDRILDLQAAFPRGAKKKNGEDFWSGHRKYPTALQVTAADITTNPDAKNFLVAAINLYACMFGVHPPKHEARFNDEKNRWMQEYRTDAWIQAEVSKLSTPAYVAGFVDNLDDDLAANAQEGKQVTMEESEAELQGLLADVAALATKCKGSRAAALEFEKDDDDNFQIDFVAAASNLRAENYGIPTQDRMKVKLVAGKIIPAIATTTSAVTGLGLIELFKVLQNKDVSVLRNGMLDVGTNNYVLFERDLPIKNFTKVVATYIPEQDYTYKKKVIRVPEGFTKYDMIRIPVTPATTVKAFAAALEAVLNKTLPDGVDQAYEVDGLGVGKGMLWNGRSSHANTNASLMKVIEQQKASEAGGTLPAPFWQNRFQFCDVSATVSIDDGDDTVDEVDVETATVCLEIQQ

[3] = target: AMP-activated protein kinase, AMPK (Homo sapiens) (UniProt P54646+O43741+P54619+Q9UGJ0+Q9Y478+Q13131+Q9UGI9); test: AMP-dependent Kinase enzyme assay. An in vitro enzyme assay that detects ADP turnover that is directly proportional to AMPK activity. This uses naive AMPK that is activated during the assay with MK-8722; format: functional; details: 30 µM
[4] = target: Sialic acid-binding Ig-like lectin 9 (Homo sapiens) (UniProt Q9Y336); test: Hs-Siglec9 ALPHAscreen SOP 20170721; details: 10 µM
Sequence of Sialic acid-binding Ig-like lectin 9 (Homo sapiens) (Q9Y336 whole entry): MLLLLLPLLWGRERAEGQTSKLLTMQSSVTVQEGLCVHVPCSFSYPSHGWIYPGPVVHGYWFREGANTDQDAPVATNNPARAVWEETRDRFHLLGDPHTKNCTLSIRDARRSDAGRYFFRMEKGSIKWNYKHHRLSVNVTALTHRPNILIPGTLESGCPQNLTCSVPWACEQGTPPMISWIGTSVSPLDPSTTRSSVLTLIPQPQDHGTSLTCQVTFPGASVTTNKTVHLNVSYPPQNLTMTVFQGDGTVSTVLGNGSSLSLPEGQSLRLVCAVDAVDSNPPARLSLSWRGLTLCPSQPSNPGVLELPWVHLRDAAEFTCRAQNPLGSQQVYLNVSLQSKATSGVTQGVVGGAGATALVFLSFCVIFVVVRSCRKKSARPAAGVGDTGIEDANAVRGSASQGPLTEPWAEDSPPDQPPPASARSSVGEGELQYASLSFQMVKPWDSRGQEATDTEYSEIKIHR

[5] = test system: Trypanosoma cruzi; test: Trypanosoma cruzi phosphomannomutase and mannose-1-phosphate guanylyltransferase assay; format: functional; details: 10 µM
[6] = target: T2, Arginase-2, mitochondrial (Homo sapiens) (UniProt P78540); test: in vitro enzyme assay to detect the production of urea directly proportional to the activity of Arginase II; format: functional; details: 33.3 µM; note: in the data most compounds retested in dose-response had high values
T2 sequence (whole entry): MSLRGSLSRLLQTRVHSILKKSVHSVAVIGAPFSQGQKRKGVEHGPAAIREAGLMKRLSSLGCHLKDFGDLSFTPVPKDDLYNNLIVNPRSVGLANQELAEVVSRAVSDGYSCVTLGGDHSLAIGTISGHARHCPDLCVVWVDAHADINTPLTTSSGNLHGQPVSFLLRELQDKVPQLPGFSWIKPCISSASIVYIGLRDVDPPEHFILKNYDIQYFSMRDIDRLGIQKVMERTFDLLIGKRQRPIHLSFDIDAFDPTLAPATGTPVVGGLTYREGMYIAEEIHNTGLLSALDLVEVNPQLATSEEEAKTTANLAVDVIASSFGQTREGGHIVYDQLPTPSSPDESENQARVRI

[7] = target: T3, Proteasome subunit beta (Trypanosoma cruzi) (UniProt O96673); test: Trypanosoma cruzi proteasome chymotrypsin-like activity (TcProtChymo) assay.; note: in the data most compounds retested in dose-response had high values; format: functional; details: 9.37 µM
T3 sequence (whole entry): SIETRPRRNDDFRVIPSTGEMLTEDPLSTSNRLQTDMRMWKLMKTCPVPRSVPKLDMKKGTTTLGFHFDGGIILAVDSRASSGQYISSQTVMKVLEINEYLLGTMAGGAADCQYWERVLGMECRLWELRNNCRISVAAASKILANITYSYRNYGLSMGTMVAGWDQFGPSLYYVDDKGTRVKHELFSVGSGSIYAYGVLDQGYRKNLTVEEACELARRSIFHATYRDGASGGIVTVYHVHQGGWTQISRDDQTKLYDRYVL

[8] = organism: Homo sapiens; test: To identify inhibition of the IFN signalling (Jak-Stat) pathway via expression of an eGFP reporter gene under the control of an IFN-stimulated response element (ISRE) containing MxA promoter.; format: functional; details: 30 µM
[9] = target: T4, Tyrosyl-tRNA synthetase, putative (Trypanosoma cruzi (strain CL Brener)) (UniProt Q4DSP6); test: Trypanosoma cruzi tyrosyl tRNA synthetase (TcYRS) _High Tyrosine SOP; format: functional; details: 30 µM; note: in the data most compounds retested in dose-response had high values
T4 sequence (whole entry): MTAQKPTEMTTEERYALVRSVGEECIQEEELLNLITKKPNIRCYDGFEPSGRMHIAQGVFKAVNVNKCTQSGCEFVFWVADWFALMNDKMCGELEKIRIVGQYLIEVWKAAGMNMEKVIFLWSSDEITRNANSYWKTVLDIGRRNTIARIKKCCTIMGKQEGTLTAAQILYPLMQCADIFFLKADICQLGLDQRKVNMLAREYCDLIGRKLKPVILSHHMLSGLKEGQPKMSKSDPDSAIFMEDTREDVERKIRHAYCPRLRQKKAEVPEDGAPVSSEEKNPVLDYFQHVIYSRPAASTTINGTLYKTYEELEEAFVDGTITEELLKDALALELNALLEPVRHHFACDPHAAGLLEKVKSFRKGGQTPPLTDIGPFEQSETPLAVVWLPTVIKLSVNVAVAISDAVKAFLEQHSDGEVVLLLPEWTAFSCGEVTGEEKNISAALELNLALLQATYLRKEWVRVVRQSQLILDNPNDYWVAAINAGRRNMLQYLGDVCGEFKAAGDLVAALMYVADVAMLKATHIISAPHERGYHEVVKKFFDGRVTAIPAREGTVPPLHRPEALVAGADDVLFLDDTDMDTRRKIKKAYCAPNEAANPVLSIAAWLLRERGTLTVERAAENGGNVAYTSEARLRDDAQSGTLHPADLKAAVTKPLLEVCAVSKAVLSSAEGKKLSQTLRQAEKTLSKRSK

[10] = target: T4, Tyrosyl-tRNA synthetase, putative (Trypanosoma cruzi (strain CL Brener)); test: Trypanosoma cruzi tyrosyl tRNA synthetase (TcYRS) SOP; format: functional; details: 30 µM
[11] = target: Chromo domain-containing protein 1 (Saccharomyces cerevisiae (strain ATCC 204508 / S288c) (Baker's yeast)) (UniProt P32657); test: ScCHD-1 Enzyme Inhibition Assay; format: functional; details: 30 µM; note: in the data most compounds retested in dose-response had high values
Sequence of Chromo domain-containing protein 1 (Saccharomyces cerevisiae (strain ATCC 204508 / S288c) (Baker's yeast)) (P32657 whole entry, the tested form may be a part): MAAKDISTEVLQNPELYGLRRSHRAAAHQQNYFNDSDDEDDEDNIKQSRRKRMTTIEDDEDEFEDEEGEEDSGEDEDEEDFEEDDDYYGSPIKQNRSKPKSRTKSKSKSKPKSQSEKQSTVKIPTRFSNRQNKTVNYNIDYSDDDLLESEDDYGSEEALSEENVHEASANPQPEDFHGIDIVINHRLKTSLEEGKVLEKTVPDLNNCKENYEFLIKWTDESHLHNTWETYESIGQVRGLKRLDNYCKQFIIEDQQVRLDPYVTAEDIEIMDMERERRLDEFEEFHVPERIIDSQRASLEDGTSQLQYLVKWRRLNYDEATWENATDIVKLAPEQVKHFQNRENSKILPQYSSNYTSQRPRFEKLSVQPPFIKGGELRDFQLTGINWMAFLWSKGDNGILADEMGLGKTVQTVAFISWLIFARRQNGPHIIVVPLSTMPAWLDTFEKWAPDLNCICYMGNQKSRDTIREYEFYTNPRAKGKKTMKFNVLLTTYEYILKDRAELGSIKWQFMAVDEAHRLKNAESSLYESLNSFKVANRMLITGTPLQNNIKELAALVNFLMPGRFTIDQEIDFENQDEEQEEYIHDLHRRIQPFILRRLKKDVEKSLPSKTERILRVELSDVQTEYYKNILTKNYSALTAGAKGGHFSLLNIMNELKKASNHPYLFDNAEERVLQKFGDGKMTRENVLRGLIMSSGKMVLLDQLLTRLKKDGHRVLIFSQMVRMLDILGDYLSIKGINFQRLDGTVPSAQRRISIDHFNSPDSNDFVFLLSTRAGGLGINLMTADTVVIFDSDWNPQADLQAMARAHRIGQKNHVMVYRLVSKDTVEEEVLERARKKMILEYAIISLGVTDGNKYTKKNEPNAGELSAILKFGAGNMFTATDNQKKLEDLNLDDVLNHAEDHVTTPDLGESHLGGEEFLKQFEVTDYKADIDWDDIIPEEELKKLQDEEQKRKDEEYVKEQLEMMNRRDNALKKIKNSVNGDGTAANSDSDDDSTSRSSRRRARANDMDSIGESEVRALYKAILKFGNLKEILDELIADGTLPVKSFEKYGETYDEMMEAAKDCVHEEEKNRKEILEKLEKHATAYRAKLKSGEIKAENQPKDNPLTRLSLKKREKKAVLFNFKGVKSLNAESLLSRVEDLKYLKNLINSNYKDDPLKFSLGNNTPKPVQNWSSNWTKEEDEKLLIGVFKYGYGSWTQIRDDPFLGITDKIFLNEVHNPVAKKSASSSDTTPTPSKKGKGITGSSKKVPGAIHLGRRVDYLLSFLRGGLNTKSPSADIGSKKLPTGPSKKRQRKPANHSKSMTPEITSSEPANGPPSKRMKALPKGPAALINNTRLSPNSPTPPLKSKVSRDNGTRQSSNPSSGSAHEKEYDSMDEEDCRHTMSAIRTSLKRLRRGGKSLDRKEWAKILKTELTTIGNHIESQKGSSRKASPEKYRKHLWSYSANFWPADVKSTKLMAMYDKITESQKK

Sequence of Protein translocase subunit SecA (Escherichia coli (strain K12)) (P10408 whole entry): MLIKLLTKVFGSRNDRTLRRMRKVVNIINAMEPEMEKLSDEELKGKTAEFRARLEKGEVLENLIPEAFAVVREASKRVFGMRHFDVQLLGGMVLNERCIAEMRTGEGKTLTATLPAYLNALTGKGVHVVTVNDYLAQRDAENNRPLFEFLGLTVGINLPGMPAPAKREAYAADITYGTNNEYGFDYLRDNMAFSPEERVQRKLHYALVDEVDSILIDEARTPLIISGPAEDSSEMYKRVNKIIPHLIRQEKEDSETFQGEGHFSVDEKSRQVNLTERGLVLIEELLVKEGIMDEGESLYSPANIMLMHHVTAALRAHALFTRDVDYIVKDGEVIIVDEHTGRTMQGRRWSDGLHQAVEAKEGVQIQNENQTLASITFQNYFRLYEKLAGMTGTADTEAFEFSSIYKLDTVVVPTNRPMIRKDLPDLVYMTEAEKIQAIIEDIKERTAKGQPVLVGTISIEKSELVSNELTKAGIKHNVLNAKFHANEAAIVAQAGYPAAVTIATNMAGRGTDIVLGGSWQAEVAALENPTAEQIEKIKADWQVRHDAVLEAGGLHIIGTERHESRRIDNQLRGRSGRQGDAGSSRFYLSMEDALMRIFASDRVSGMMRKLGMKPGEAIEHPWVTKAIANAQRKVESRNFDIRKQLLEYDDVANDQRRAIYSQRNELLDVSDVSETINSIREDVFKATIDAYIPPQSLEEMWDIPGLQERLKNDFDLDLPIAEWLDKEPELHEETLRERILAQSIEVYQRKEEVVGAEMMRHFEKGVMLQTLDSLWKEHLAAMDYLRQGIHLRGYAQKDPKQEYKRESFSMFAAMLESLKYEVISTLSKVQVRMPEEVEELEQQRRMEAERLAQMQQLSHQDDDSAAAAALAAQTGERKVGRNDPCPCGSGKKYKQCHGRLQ

Structure (SMILES) | Percent Effect [1] [%] | Percent Effect [2] [%] | Percent Effect [3] [%] | Percent Effect [4] [%] | Percent Effect [5] [%] | Percent Effect [6] [%] | Percent Effect [7] [%] | Percent Effect [8] [%] | Percent Effect [9] [%] | Percent Effect [10] [%] | Percent Effect [11] [%]
Cc1cn2c(n1)CCC(NC(=O)CCn1ccnn1)C2 (stereo not given) | -3.55 | 5.26 | -3.01 | -3.07 | -3.08 | 3.24 | 5.33 | -2.68 | 2.46 | 6.17 | 3
COc1ccc2cc(C3CN(C(=O)C4CCOCC4)CCO3)ccc2c1 (stereo not given) | -3.12 | 2.7 | 1.82 | 0.48 | 1.93 | 2.38 | 9.31 | -4.85 | 4.76 | 12.2 | -2.89
Cc1nnc(SCC(=O)N2CCC3(CC2)c2ccccc2CC3O)o1 (stereo not given) | -5.99 | 13 | -6.65 | 21.9 | 6.79 | 0 | 7.49 | -5.03 | 3.23 | 16.1 | -7.51
O=C(c1cscn1)N1CC[C@]2(C[C@@H](OCCN3CCCC3)CO2)C1 | -1.81 | 13.3 | 1.02 | -2.21 | -2.95 | -0.699 | 11.4 | 7.58 | 5.32 | 14.1 | -0.0589
O=C(CN1CCCC1Cn1cncn1)Nc1cccnc1 (stereo not given) | -3.94 | 9.72 | -1.95 | 0.616 | -1.26 | 4.86 | 16 | -11.7 | 5.26 | 10.3 | -1.86
c1ccc(-c2nc(CN3CCCC3Cn3cncn3)cs2)cc1 (stereo not given) | -2.21 | -17.7 | -1.4 | 4.03 | 3.68 | -2.28 | 1.39 | -16.9 | 4.43 | 3.8 | 25.8
Cc1cn(CC(=O)NC2CCN(C(=O)C3CC3)CC2)c2ccccc12 | -5.47 | 2.7 | -7.57 | 10.7 | 7.72 | 0.744 | 4.55 | 9.22 | 3.23 | 11.1 | -3.71
c1csc(CN2CCn3c(Cn4cncn4)cnc3C2)n1 | -3.71 | 2.67 | 12.1 | 4.38 | -0.984 | 4.43 | 6.08 | -18.1 | 2.13 | 1.28 | -1.62
NC(=O)C1CCCN1Cc1cccc(NC(=O)c2ccsc2)c1 (stereo not given) | -3.24 | 13.3 | 0.719 | 13.7 | 3.6 | 10.4 | 20.2 | 11.8 | 10.4 | 18.5 | -10.5
Cn1cc(N2CCCC(NCc3cccc4c3OCCCO4)C2)cn1 (stereo not given) | -4.17 | 16.2 | -10 | 1.61 | 0.472 | -4.01 | 0.721 | 3.65 | 7.39 | 23.5 | -7.98
O=C(CN1CCCC1Cn1cncn1)NC(C1CC1)C1CC1 (stereo not given) | -1.42 | -1.39 | 2.21 | -0.594 | 2.04 | 1.32 | 10.9 | -11.5 | 3.16 | 0 | -1.96
Cc1ccc(N2CCCC(NCC(=O)NC3CCOCC3)C2)nn1 (stereo not given) | -5.04 | -3.8 | -5.1 | 4.11 | -1.13 | 4.95 | 3.94 | -13.5 | 0 | 5.06 | -2.4
CCCNC(=O)N1CCC(Oc2cc(C)ccc2F)(C(=O)O)CC1 | -2.42 | 9.72 | -3.19 | 22.9 | 6.9 | 24.3 | 1.75 | -5.25 | -1.05 | 10.3 | -1.57
CC(=O)N1CCCC1c1nnc2n1CCCCC2 (stereo not given) | -8.8 | -32.4 | 1.68 | -1.76 | -0.195 | 5.42 | 6.85 | 5.46 | 7.92 | 13.4 | -5.77
Cc1nc(CN2CCCC(NCCc3ccccc3Cl)C2)no1 (stereo not given) | -4.45 | 7.59 | 4.77 | 11.6 | 2.36 | -1.14 | -3.19 | -4.21 | 5.42 | 8.86 | -0.689
O=C(Nc1ccc(F)cc1)N1C[C@H]2C[C@H](C(=O)N3CCOCC3)[C@@H](C1)O2 | -1.74 | 7.79 | 3.92 | 3.78 | 0.493 | 4.52 | 2.44 | 29.3 | 4.23 | 14.1 | -6.94
CCCn1nc2c(cc1=O)CN(Cc1cc(C)on1)CC2 | -5.31 | -2.7 | -46.3 | 0.285 | -1.76 | 7.08 | 17.8 | 9.88 | 6.93 | 6.1 | -7.36
CC(C)CNC(=O)CN1C=Nc2ccccc2S1(=O)=O | -6.73 | 7.89 | 0.627 | -6.85 | -10.6 | 2.16 | -1.95 | 2.69 | 0.493 | 6.17 | -5
COc1cc(CNC2CCCc3c2cnn3C)cc(OC)c1 (stereo not given) | -5.5 | 8.11 | 139 | 9.27 | 1.6 | -3.61 | -1.44 | 2.92 | 5.42 | 3.7 | -10
O=C(O)C(c1ccc2c(c1)OCCO2)N1CCCCCC1 (stereo not given) | -4.06 | 5.33 | 0.637 | 5.42 | -0.682 | 4.69 | 17.1 | -7.93 | 9.29 | 13.6 | -1.28
